Screening data deposited in PubChem BioAssay by National Center for Advancing Translational Sciences (NCATS).
Rows were chosen to be rich in hits. Some 15% of all compounds tested hit in one or more screens of this group.
DT40 TDP1 CPT: DT40-hTDP1 cell growth loss with CPT. chicken DT40 Tdp1-/-;hTDP1 cells + 20 nM CPT, ATP luminescence, 48 h. Potency, µM (top dose mostly 46.2 µM), for the others: at the top dose activity change, negative = growth inhibition, most hits filed as inhibitors. actives 12% (n = 420,000). AID 686979; further: nearly all actives have a fitted effect of over 55% in size
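Chicken DT40 Tdp1-/- cells complemented with human TDP1, 400 cells/well, exposed to compounds plus 20 nM camptothecin for at least 48 h at 37 C; viability read as ATP content by CellTiter-Glo luminescence.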
RORgamma inh: inhibitors of mouse ROR gamma transcriptional activity; P51450; Drosophila S2 Gal4-RORgamma UAS-luciferase reporter, 20 h; Potency, µM (top dose mostly 53.6 µM), without a hit: at the highest dose activity change, negative = inhibition, hits mostly inhibitors; actives 5.4% (n = 310,000); AID 2551; further: nearly all actives have a fitted effect of over 60% in size
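Schneider cells (Drosophila), stable Gal4 DBD–ROR gamma + UAS-luc; 1 hr cmpd preincubation; Cu2+ induction 700 uM final; 20 hr ambient; luminescence.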
ELG1 DNA repair: inhibitors of ELG1-dependent DNA repair in HEK293T cells; Potency, µM (top dose mostly 46.1 µM), for inactives: top-dose activity change, negative = inhibition, hits mostly inhibitors; actives 2.3% (n = 330,000); HEK293T ELG1-luciferase reporter, luminescence, 16 h; DNA damage induced by 5-fluorouridine; further: nearly all actives have a fitted effect of over 55% in size
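Cells (2,000 per well) received 5-fluorouridine plus test compound or DMSO and were incubated 16 hr at 37 °C, 5% CO2. Luciferase activity was read by luminescence 30 min after ONE-Glo addition; signal suppression marked inhibition of damage-induced ELG1 function.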
12-LOX inh: blocks human arachidonate 12S-lipoxygenase; actives 1.1% (n = 580,000); AID 1671190; P18054; purified 12hLO, xylenol orange hydroperoxide absorbance; Potency, µM (top dose mostly 108 µM), for inactives: at the highest dose activity change, negative = inhibition, hits mostly inhibitors
Target sequence (P18054 whole entry, looked up): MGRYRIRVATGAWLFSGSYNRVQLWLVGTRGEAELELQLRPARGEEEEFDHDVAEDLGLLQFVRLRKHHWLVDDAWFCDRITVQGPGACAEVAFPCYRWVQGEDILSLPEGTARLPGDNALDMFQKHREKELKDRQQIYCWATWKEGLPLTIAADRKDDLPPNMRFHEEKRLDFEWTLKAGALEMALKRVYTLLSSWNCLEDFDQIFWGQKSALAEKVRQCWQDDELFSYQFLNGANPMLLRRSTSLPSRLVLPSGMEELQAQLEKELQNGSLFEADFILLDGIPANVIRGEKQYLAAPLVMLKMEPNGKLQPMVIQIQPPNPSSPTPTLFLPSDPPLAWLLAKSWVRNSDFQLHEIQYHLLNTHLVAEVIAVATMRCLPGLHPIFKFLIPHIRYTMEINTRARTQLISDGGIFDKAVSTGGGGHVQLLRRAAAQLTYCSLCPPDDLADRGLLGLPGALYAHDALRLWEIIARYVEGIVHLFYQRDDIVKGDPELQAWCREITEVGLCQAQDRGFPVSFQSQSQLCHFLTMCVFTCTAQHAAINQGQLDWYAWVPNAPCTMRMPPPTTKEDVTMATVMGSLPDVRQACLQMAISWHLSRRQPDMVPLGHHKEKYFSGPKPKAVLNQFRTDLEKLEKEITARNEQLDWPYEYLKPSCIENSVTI
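Purified human 12hLO at 150 nM in 25 mM Hepes, 0.01% Triton X-100, pH 7.0, preincubated 15 min at room temperature with compound. Reaction started with 40 uM arachidonic acid, 30 min at room temperature. Hydroperoxide measured by Fe-xylenol orange, 573/405 nm absorbance ratio.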
Gal4-VP16 FLuc: inhibits Gal4-VP16 luciferase reporter, ROR gamma counter-screen; Drosophila S2 Gal4-VP16 UAS-luciferase, luminescence, 20 h; Potency, µM (doses to about 53.6 µM), without a hit: top-dose activity, negative = inhibition, most hits filed as inhibitors; actives 3.5% (n = 310,000);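 further: Gal4-VP16 expression switched on by copper sulfate through the metallothionein promoter; nearly all actives have a fitted effect of over 50% in size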
TDP1 cell noCPT: qHTS for Inhibitors of human tyrosyl-DNA phosphodiesterase 1 (TDP1): qHTS in cells in absence of CPT. DT40 Tdp1-/- hTDP1 cells, no CPT, ATP luminescence, 48 h. Potency, µM (doses to about 46.2 µM), for inactives: at the top dose activity change, negative = growth inhibition, most hits filed as inhibitors. actives 15% (n = 420,000); further: nearly all actives have a fitted effect of over 55% in size
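Seeded 400 DT40-hTDP1 cells/well (vehicle DMSO, no 20 nM CPT); pinned compounds; ≥48 hr at 37 °C; CellTiter-Glo luminescence as viability measure.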
* marks the source's active call; other numbers are inactive results; u = inconclusive; x = no result given; [ ] = dose if it differs, or a comment. The call rests on the fitted dose curve; in most records, active means well fitted curve in the direction sought with a large enough effect; inconclusive means small, poorly fitted or top-dose-only effect, or another doubt; inactive means no such curve, though single readings can be large; an effect the other way counts as inactive or inconclusive. On the % scale 0 is the no-effect control and ±100 the full control effect; potency means the concentration at half of the fitted maximal effect.

SMILES	DT40 TDP1 CPT	RORgamma inh	ELG1 DNA repair	12-LOX inh	Gal4-VP16 FLuc	TDP1 cell noCPT
CN(C)S(=O)(=O)c1ccc2oc(SCC(N)=O)nc2c1	-19%	4%	3%	9%	17%	0%
COc1cc([C@@H]2c3cc4c(cc3[C@@H](O)[C@H]3COC(=O)[C@H]23)OCO4)cc(OC)c1O[Si](C)(C)C(C)(C)C	13µM*	u	u	-3%	4%	15µM*
Cc1cc(SCC(=O)c2ccc3c(c2)OCCO3)nc2ccccc12	x	x	x	16µM*	x	x
COc1cccc(NC(=O)Nc2nnc(Cc3ccccc3F)s2)c1	u	-4%	-1%	u	-16%	23µM*
CCN(CC)c1ccc(NC(=O)CN2CCN(c3ccccc3OC)CC2)cc1	21µM*	x	x	-26%	x	16µM*
CC(=O)Nc1ccc(NC(=O)c2cc(C(C)C)nc3ccccc23)cc1	x	x	x	-11%	x	x
CC(=O)N(C1CC(C)C(C#N)(C#N)C1(C#N)C#N)N(C)C (centres undefined)	0.52µM*	7.9µM*	-8%	-2%	-4%[10 µM]	0.58µM*
O=C(NC(=S)Nc1nc(-c2ccccc2)cs1)c1cccnc1	5%	4µM*	21%	35µM*	-13%	-3%
O=C(N/N=C/c1ccncc1)c1ccccn1	-11%	24%	u	x	-3%	6%
COCCCNC(=O)c1cnc2sc(N3CCCCC3)nn2c1=O	-7%	x	x	-6%	x	-12%
CCC(c1nnnn1-c1ccc2c(c1)OCCO2)N1CCc2ccccc2C1 (centres undefined)	u	x	x	5%	x	u
COC(=O)c1ccc2c(=O)n(-c3ccccc3)c(=S)[nH]c2c1	-7%	1.8µM*	u	-10%	u	0%
O=C1C(n2ccc3ccccc32)c2ccccc2N1Cc1ccc(C(F)(F)F)cc1 (centres undefined)	x	x	x	32µM*	x	x
Cc1ccc(C(=O)N2CCCCCCNC(=O)[C@@H]3C[C@@H](C(=O)N4CCc5ccccc5C4)C[C@@H]32)s1	x	x	x	0%	x	x
Cc1ccc(S(=O)c2ccc([N+](=O)[O-])c3nonc23)cc1 (centres undefined)	2.6µM*	x	x	2µM*	x	3.3µM*
COC(=O)c1cc2c(C)[nH]c(C)c2cc(C(=O)OC)c1=O	7.3µM*	-17%	-1%	-4%	-21%	6.5µM*
CCCN1CCN(c2ncnc3sc(C(=O)Nc4ccc(OC(F)(F)F)cc4)c(C)c23)CC1	u	x	x	u	x	21µM*
COCCn1c(C)cc(C(=O)COC(=O)c2ccc3ncsc3c2)c1C	13µM*	u	u	0%	1%	15µM*
Cc1ccc(C)c(C2C(C#N)=C(N)Oc3cc(C)oc(=O)c32)c1 (centres undefined)	0%	15%	3%	-19%	0%	-3%
Cn1cc(CN2C[C@@H](F)[C@@H](OCc3nc4ncccc4[nH]3)C2)c2ccccc21	x	x	x	2%[176 µM]	x	x
O=C(CN1CCN(C(=O)c2ccc(OCC(F)(F)F)nc2)CC1)Nc1ccccc1Cl	x	x	x	1%	x	x
COc1ccc(C(=O)N(CC#N)C2CC2)cc1OC	x	x	x	-7%	x	x
Cc1c(CC(=O)NCc2ccccc2)c(=O)oc2c(C)c(O)ccc12	13µM*	x	x	-16%	x	13µM*
COc1ccc2c(c1OC)OCC2C (centres undefined)	u	x	x	-17%	x	18µM*
O=C(Nc1ncc(Cc2cccc(Cl)c2)s1)C1=NCCN1	16µM*	2.5µM*	19%	10%	5µM*	u
SMILES	DT40 TDP1 CPT	RORgamma inh	ELG1 DNA repair	12-LOX inh	Gal4-VP16 FLuc	TDP1 cell noCPT
O=C(Nc1ccc2nc(N3CCN(C4CCCCC4)CC3)cc(C(=O)O)c2c1)c1ccc(Cl)cc1	x	x	x	13µM*	x	x
COc1cccc(S(=O)(=O)N2CCC3(CC2)CC(N2CCOCC2)CCO3)c1 (centres undefined)	x	x	x	19%	x	x
Cc1ccccc1NC(=O)N1CCN(C(=O)c2nsc3ccccc23)CC1	x	x	x	22%	x	x
O=C(NCCNc1ccncc1)Nc1ccccc1	x	x	x	-28%	x	x
Cc1ccc(CNc2nc(-c3ccco3)nn2S(C)(=O)=O)o1	x	x	x	-25%	x	x
COc1cc(C(=O)NCCSc2ccccc2)cc(OC)c1OC	-3%	-1%	-4%	11%	29%	u
CCOC(=O)N1CCN(CC(=O)Nc2c(C(=O)OC)[nH]c3cc(C)ccc23)CC1	u	36%	-19%	0%	-11%	u
COCCNC(=O)C1(C)CCN(Cc2ccc(C(C)C)cc2)C1 (centres undefined)	u	x	x	-1%	x	21µM*
CC1(C)CCN2CCC(C)(C)c3c(O)ccc1c32	3.3µM*	u	u	u	u	3.7µM*
CCOc1cccc(C(=O)Nc2cccc(-c3nnc(-c4ccc(C)cc4)o3)c2)c1	18µM*	-23%	-3%	u	u	u
Nc1nc(SCc2ccccc2)c2ncn(C3CCCO3)c2n1 (centres undefined)	u	x	x	-30%	x	u
CCCCn1c(=O)c2ccccc2n2c(=S)[nH]nc12	14%	10µM*	-21%	6.3µM*	u	-16%
CCSc1nc(C(F)(F)F)nc2ccccc12	x	x	x	8%	x	x
O=C(Nc1ccc2oc(-c3cccnc3)nc2c1)c1ccc(Br)o1	u	36%	-4%	5%	-8%	u
Cn1c(SCc2cccc(F)c2)nc2c([nH]c3ccccc32)c1=O	7.3µM*	x	x	-14%	x	u
CC1(CNc2ccccc2)COc2ccc(C(=O)N3CC[S+](=O)([O-])CC3)cc2N1 (centres undefined)	x	x	x	21%[176 µM]	x	x
CN1C(=O)N(CC(=O)Nc2cccc(S(=O)(=O)N(C)c3ccccc3)c2)C(=O)C12CCCCC2	u	x	-5%	-24%	x	21µM*
Cc1ccc2c(CN3CCN(S(=O)(=O)c4ccc5c(c4)OCCO5)CC3)cc(=O)oc2c1C	u	7%	15µM*	11%	-2%	u
Cc1cccc(NC(=S)N(CCN2CCOCC2)Cc2ccccc2F)c1	u	13µM*	-8%	3%	-69%	u
O=C(Cc1cccs1)Nc1ccc(F)c(F)c1	-11%	10%	7%	-9%	4%	-5%
